Screening data from PubChem BioAssay.
Vif-APOBEC3F blk: inhibitors of Vif-A3F interaction; HeLa A3F-eYFP + Vif (tagged APOBEC3F with the HIV-1 protein that degrades it), YFP fluorescence increase; actives 0.2% (n = 390,000); Potency, µM (top dose mostly 46.1 µM), without a hit: at the top dose activity, negative = active; further: potency means the concentration at half of the fitted maximal effect; % of control where 0% means no effect; nearly all actives have a fitted effect of over 65% in size
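HeLa cells stably expressing A3F-eYFP plus Vif, plated and incubated overnight at 37 deg C, then exposed to compounds overnight at 37 deg C. Blocked degradation read as raised yellow fluorescence (Ex 488/Em 500-530).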
VDR inh: vitamin D3 receptor (human) inhibition | AID 504847 | VDR-SRC2-3 peptide fluorescence polarization, 2 h | actives 0.93% (n = 400,000) | Potency, µM, for inactives: max response, negative = inhibition, actives largely listed as inhibitors; further: potency means the concentration at half of the fitted maximal effect; on the % scale 0 is the no-effect control and ±100 the full control effect
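Two reagent solutions held at 4 deg C in the dark were dispensed, compounds pinned at 23 nl, and the mixture incubated 2 h at room temperature. Read-out: fluorescence polarization of VDR–SRC2-3 peptide binding.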
TSHR antag: antagonists of human thyroid stimulating hormone receptor | TSHR-expressing cells, TSH-stimulated cAMP HTRF, 2 h; active compounds read low | activity change, negative = inhibition, % at 11.5 µM | actives 0.2% (n = 330,000);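 active means activity change below a set negative limit, meaning inhibition stronger than a set level, cut at about -70% in these data; inconclusive means activity change between two set negative limits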; further: on the % scale 0 is the no-effect control and ±100 the full control effect
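Inhibition of cAMP made by TSHR-expressing cells under TSH stimulation (4nM final, EC80; 2 h, 37 deg C) is quantified with a one-step lysis HTRF kit, anti-cAMP cryptate versus cAMP-d2.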
Vif-A3G inh: Vif-A3G binding inhibition | AID 602310 | Potency, µM (top dose mostly 46.1 µM), for inactives: at the highest dose activity, negative = active, most hits filed as inhibitors | HeLa A3G-eYFP + Vif (tagged APOBEC3G with the HIV-1 protein that degrades it), YFP fluorescence, overnight | actives 0.076% (n = 410,000) | Q9HC16; further: potency means the concentration at half of the fitted maximal effect; on the % scale 0 is the no-effect control and ±100 the full control effect; nearly all actives have a fitted effect of over 60% in size
Target sequence (Q9HC16 whole entry, looked up): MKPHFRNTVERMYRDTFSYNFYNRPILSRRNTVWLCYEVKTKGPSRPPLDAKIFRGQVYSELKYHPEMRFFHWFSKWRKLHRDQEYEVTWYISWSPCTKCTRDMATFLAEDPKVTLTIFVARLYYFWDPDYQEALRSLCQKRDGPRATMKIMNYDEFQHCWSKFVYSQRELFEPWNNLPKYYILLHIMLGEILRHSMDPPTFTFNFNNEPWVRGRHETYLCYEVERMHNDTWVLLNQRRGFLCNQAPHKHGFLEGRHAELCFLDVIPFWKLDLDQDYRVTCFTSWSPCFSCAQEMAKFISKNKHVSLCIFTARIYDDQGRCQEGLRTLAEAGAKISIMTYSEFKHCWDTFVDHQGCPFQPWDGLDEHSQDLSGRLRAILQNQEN
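Read-out is eYFP fluorescence (Ex 488/Em 500-530) from Vif-expressing HeLa A3G-eYFP cells; more signal means A3G escaped Vif-mediated degradation. Cells plated overnight, compound pinned in, incubated overnight at 37 deg C.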
PLK1 PBD block: PLK1 (human) polo-box domain binding inhibition; Plk1 PBD binding of FITC phosphopeptide, fluorescence polarization; P53350; actives 2.8% (n = 360,000); AID 720504; Potency, µM, for inactives: max response, negative = inhibition, actives largely listed as inhibitors; further: potency means the concentration at half of the fitted maximal effect; series mostly up to about 57 µM; on the % scale 0 is the no-effect control and ±100 the full control effect; nearly all actives have a fitted effect of over 65% in size
* hit, by the source's call; ? = inconclusive; nt = no result shown. Most compounds without a hit are left out; they make up all but 3.1% or so of the library. Unless noted, the call rests on the fitted dose curve; in most records, active means well fitted curve in the direction sought with a large enough effect; inconclusive means small, poorly fitted or top-dose-only effect, or another doubt; inactive means no such curve, though single readings can be large; an effect the other way counts as inactive or inconclusive.

SMILES | Vif-APOBEC3F blk | VDR inh | TSHR antag | Vif-A3G inh | PLK1 PBD block
Cc1cccc(N2CCN(C(=O)Cn3sc4nc(C)cc(C)c4c3=O)CC2C)c1 (stereo not drawn) | -4% | 16µM* | -5 | -15% | 1.7µM*
Cc1ccccc1N=C1Nc2ccc(Cl)cc2N[C@]12C[C@H]1CCCC(=O)N3CC[C@@H](C2)[C@@H]13 | nt | nt | nt | -4% | nt
COc1cc(OC)cc(-c2nnc(SCc3ccc(C(=O)O)cc3)o2)c1 | -3% | ? | -18 | 0% | 19µM*
O=C(Nc1ccc2nc(-c3cccs3)c(-c3cccs3)nc2c1)N1CCCC1 | nt | 1% | nt | -1% | nt
N#Cc1cccc2c1-c1ccccc1/C2=N/NC(N)=S | ? | -10% | 7 | -14% | -11%
Cc1cccc2sc(=S)[nH]c12 | nt | nt | nt | -1% | 21µM*
O=S(=O)(NN1CCOCC1)c1ccc(Br)cc1 | -2% | ? | 1 | 0% | 7.5µM*
NC(=N\N=Cc1ccccc1)/C(N)=N/N=Cc1ccccc1 | ? | -4% | nt | 0% | -3%
O=C(CN1CCN(S(=O)(=O)c2ccc(Br)cc2)CC1)N/N=C/c1ccc(Br)s1 | 2% | -1% | 7 | 0% | 24µM*
COc1cccc(-c2nnc(-c3ccco3)o2)c1 | 8% | ? | -1 | -1% | 30µM*
CCNC(=O)C1CCN(S(=O)(=O)c2ccc(F)cc2)CC1 | -4% | ? | 0 | 2% | 21µM*
O=C(NCc1cccc(Cl)c1)C1CCCN(c2nn3cc(-c4ccc(F)cc4)nc3s2)C1 (stereo not drawn) | 2% | -5% | nt | 1% | nt
O=C(/C=C/c1ccccc1Cl)NNC(=O)c1ccncc1 | -1% | 9% | 7 | -1% | 3%
CCN1C(=O)/C(=C\c2ccc(-c3cccc(C(=O)OC)c3)o2)SC1=Nc1ccc(C(=O)O)cc1 | nt | nt | -16 | nt | nt
CCc1ccc(S(=O)(=O)Nc2cc(SCC(=O)O)c(O)c3ccccc23)cc1 | ? | ? | 25 | ? | 1.2µM*
O=C(Cn1c(NCCO)nc2ccccc21)N1CCN(Cc2ccccc2)CC1 | 2% | -2% | -1 | -3% | 4%
CCOc1ccc(CNC(=O)Cn2c(=O)c3cccn3c3ccc(F)cc32)cc1OC | 6% | -2% | nt | 2% | nt
O=[N+]([O-])c1ccc(Nc2nc(NCCN3CCOCC3)nc(Nc3ccc(Cl)cc3)n2)cc1 | nt | nt | nt | 1% | nt
CCCCCCCCCC[n+]1ccc(/C=C/c2c[nH]c3ccccc23)c2ccccc21 | nt | nt | nt | 4% | nt
Cc1ccc(NC(=O)N2CCN(S(=O)(=O)c3ccccc3)CC2)cc1 | 9% | 13% | 0 | 0% | -5%
CCCN1CCCc2cc(CN)ccc21 | -14% | 28µM* | -10 | 0% | 19µM*
C=CCSc1nc(C)c(CCC(C)C)c(=O)[nH]1 | -1% | -25% | -9 | 2% | 27µM*
CC(C)(C)OC(=O)NC(Cc1ccccc1)C(=O)NC1COC2CC(n3ccc(=O)[nH]c3=O)OC12 (stereo not drawn) | nt | -13% | nt | -3% | nt
CCOC(=O)c1c(NC(=O)c2ccco2)sc2c1CCCC2 | -9% | ? | -4 | 3% | 27µM*
CCCc1nn2c(=O)cc(COC(=O)c3ccccc3NC(=O)C3CCCCC3)nc2s1 | 2% | 6% | nt | 0% | nt
SMILES | Vif-APOBEC3F blk | VDR inh | TSHR antag | Vif-A3G inh | PLK1 PBD block
Cc1ccc(-n2c3nc(=O)[nH]c(=O)c-3cc3cc([N+](=O)[O-])ccc32)cc1C | -7% | ? | -22 | -4% | 8.4µM*
Nc1cc(S(=O)(=O)Nc2cc(Cl)ccc2Cl)ccc1N1CCCC1 | -24% | -6% | 17 | -15% | 30µM*
O=C(O)COc1ccccc1/C=N/NC(=O)c1ccc(F)cc1 | 0% | 1% | 1 | -3% | -7%
COC(=O)c1cc(=O)nc2sc(-c3ccc(F)cc3)nn12 | 2% | 45µM* | 4 | 0% | 6.7µM*
C[C@H](NC(=O)[C@@H](Cc1c[nH]c2ccccc12)NC(=O)[C@@H](N)Cc1cnc[nH]1)C(=O)N[C@@H](Cc1c[nH]c2ccccc12)C(=O)N[C@H](Cc1ccccc1)C(=O)N[C@@H](CCCCN)C(N)=O | nt | 6% | nt | nt | nt
COc1ccccc1NC(=O)c1sc2nc(N3CCOCC3)c3c(c2c1N)CCCC3 | 0% | 2% | -4 | 6% | -7%
COc1ccc(OCC2c3cc(OC)c(OC)cc3CCN2C(=O)COc2ccc(Cl)cc2Cl)cc1 (stereo not drawn) | 5% | 0% | nt | -3% | nt
COc1ccc2c(c1)c1c(c(=O)n(-c3ccccc3C)c(=O)n1CC(N)=O)n2C | 6% | 13% | nt | 4% | nt
Cc1c(Cl)cccc1NC(=O)CSc1nc(=O)n(Cc2ccccn2)c2c1CCC2 | 5% | -2% | nt | -6% | nt
COC(=O)C1=C(C)Nc2ccc(C)cc2S1 | 2% | 71µM* | -8 | 1% | ?
O=S(=O)(c1cccc(-c2n[nH]c(=S)o2)c1)N1CCOCC1 | 2% | -14% | -2 | 1% | 27µM*
COc1cccc(/C(O)=C/c2nc3ccc(C(=O)NCCc4cccc(C)c4)cc3[nH]c2=O)c1 | ? | -10% | -5 | 5.6µM* | -12%
COC(=O)N1C(=O)[C@](CC(C)C)(c2ccccc2)N1C(=O)OC | 4% | 79µM* | 24 | -29% | 13µM*
COc1ccc(NC(=O)CSc2nc3nc(-c4cccs4)cc(C(F)(F)F)c3c(=O)[nH]2)c(OC)c1 | 0% | -7% | -15 | -5% | 27µM*
Cc1occc1-c1nnc(SCC(=O)c2ccc(Cl)cc2)n1C | 2% | ? | -2 | 2% | -17%
C[C@H](O)CN(C)C | nt | 14% | nt | nt | nt
COC(=O)CN=Cc1c(C)[nH]n(-c2ccccc2)c1=O | 2% | 14% | 3 | 5% | 0%
O=C(N/N=C\c1ccc(CN(Cc2ccc(Cl)cc2)S(=O)(=O)c2ccccc2)o1)C(=O)Nc1ccc(F)cc1 | 7% | -22% | 29 | 2% | 27µM*
COc1ccc(NC(=S)Nn2cnnc2)cc1OC | -24% | -18% | -4 | 3% | 15µM*
CCOC(=O)CSc1nc(C)cc(C)n1 | 1% | -6% | 2 | 0% | -7%
CC(=O)c1ccc(NC(=O)Cn2c(=O)n(Cc3ccco3)c(=O)c3sc4ccccc4c32)cc1 | -2% | -8% | nt | -19% | nt
O=C(O)Cc1sc(NC2CCCCC2)nc1-c1ccc(Cl)cc1 | 25µM* | -6% | -8 | -27% | -12%
